# Laboratory results as given in PubChem BioAssay (NCATS).
# “And” between values parts separate entries of the source, which are not always exact repeats. Equal values may be shown once. Values without a mark were called inactive. Results filed as inconclusive are left out. Entries that show only a call come without a potency. For some of these results: Results with a measured potency or affinity are listed apart. The source made the active and inactive calls.
# Legend:
# [1] = Ebola virus entry assay, green channel fluorescence
# [2] = Ebola virus entry assay, reporter ratio channel; Channel type: primary
# [3] = Ebola virus entry assay, blue channel (ratio component)
# [4] = Ebola virus entry cell assay, ratio channel
# [5] = Immunotoxin (HA22) sensitization/mitigation study. Vehicle arm (PBS) (AID 1159510); conditions: cancer cells viability with PBS vehicle (HA22 study); series mostly up to 46.1 µM; also: potency is read from the fitted curve at half-maximal effect
# [6] = qHTS assay for cell viability of HEK293 cells (AID 743288; active = well fitted cell-killing curve with a large enough effect; also: nearly all actives have a fitted effect of over 50% in size); conditions: ATP luminescence (CellTiter-Glo), 18 h; max response: active compounds read low
# Outline: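 Readout is luciferase-coupled ATP content (CellTiter-Glo luminescence, 30 min room temperature) as a measure of metabolically competent cells. Parental HEK293 cells were plated 5 h or more before compound addition, then treated 18 h at 37 C.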
# [7] = qHTS assay for cell viability of the p53RE-bla HCT-116 cell line (AID 743292; active = well fitted cell-killing curve with a large enough effect; also: nearly all actives have a fitted effect of over 55% in size); conditions: p53RE-bla HCT-116 viability, ATP luminescence, 16 h; series mostly up to 95 µM
# Outline: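 CellSensor p53RE-bla HCT-116 cells (4,000/well) pre-incubated 5 h at 37 C, then exposed to compounds in DMSO for 16 h at 37 C. Viability read as ATP content by CellTiter-Glo luminescence after 30 min at room temperature.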
# [8] = Ebola virus entry assay, blue channel fluorescence
# [9] = Ebola virus entry reporter assay, green channel fluorescence
compound,measurement,setting,value
CCC(=O)O[C@@H]1C=C2CCC3C(CCC4(C)C3CC[C@@H]4OC(=O)CC)C2CC1 (stereo partly drawn),outcome,[1],inactive
same,outcome,[2],inactive
same,outcome,[3],inactive
COc1cccc2c1C(=O)c1c(O)c3c(c(O)c1C2=O)C[C@](O)(C(=O)CO)C[C@@H]3O[C@H]1C[C@H](N)[C@@H](O)[C@H](C)O1,AC50,[4],7.08 µM (active)
COc1ccc(CCN2CCN(CCCc3ccccc3)CC2)cc1OC,Potency,[5],23.5 µM (active)
CC(C)(C)NCC(O)c1ccc(O)c(CO)c1 (stereo not drawn),outcome,[2],inactive
Cc1cc(O)ccc1Cl,max response,[6],-2.31%
same,Potency,[7],inactive
same,outcome,[1],inactive
same,outcome,[2],inactive
same,outcome,[3],inactive
CC1(C)CCC(c2ccc(Cl)cc2)=C(CN2CCN(c3ccc(C(=O)NS(=O)(=O)c4ccc(N[C@H](CCN5CCOCC5)CSc5ccccc5)c(S(=O)(=O)C(F)(F)F)c4)cc3)CC2)C1,Potency,[5],0.332 µM (active)
CCCCn1c(=O)n(Cc2ccccc2F)c(=O)c2[nH]c(Cc3ccc(NC(C)=O)cc3)nc21,Potency,[5],inactive
Cc1nn(Cc2ccccc2Cl)c(C)c1CN(C)CC(O)COc1ccc(Cl)cc1 (stereo not drawn),Potency,[5],26.4 µM (active)
COc1ccc(C2=N[C@H](c3ccc(Cl)cc3)[C@H](c3ccc(Cl)cc3)N2C(=O)N2CCNC(=O)C2)c(OC(C)C)c1,Potency,[5],2.64 µM (active)
CCn1c(-c2nonc2N)nc2c(C#CC(C)(C)O)ncc(OC[C@H]3CCCNC3)c21,Potency,[5],10.5 µM (active)
CCN(CC)c1ccc(C(=C2C=CC(=[N+](CC)CC)C=C2)c2cc(S(=O)(=O)O)ccc2S(=O)(=O)[O-])cc1,outcome,[1],inactive
same,outcome,[2],inactive
same,outcome,[3],inactive
Cc1cc(C(=O)NNCc2ccccc2)no1,outcome,[8],inactive
same,outcome,[9],inactive
same,outcome,[4],inactive
CCOC(CN1C(=O)[C@](CC(=O)Nc2ccc(C)cc2)(NC(=O)Nc2ccc(C)cc2)c2ccccc21)OCC,Potency,[5],23.5 µM (active)
CCCS(=O)(=O)Nc1ccc(F)c(C(=O)c2c[nH]c3ncc(-c4ccc(Cl)cc4)cc23)c1F,Potency,[5],23.5 µM (active)
Clc1ccccc1CN1CCc2sccc2C1,outcome,[2],inactive
same,outcome,[3],inactive
Cn1c(=O)c(F)c(Nc2ccc(I)cc2F)c2c(=O)n(C[C@@H](O)CO)cnc21,Potency,[5],23.5 µM (active)
O=C(O)c1cc(Oc2ccc(C(F)(F)F)cc2Cl)ccc1[N+](=O)[O-],max response,[6],-14.8%
same,Potency,[7],inactive
same,outcome,[1],inactive
same,outcome,[2],inactive
same,outcome,[3],inactive
CCOCCOC(C)=O,max response,[6],-0.828%
same,Potency,[7],inactive
same,outcome,[1],inactive
same,outcome,[2],inactive
same,outcome,[3],inactive
O=C(O)COc1ccccc1,max response,[6],-7.91%
same,Potency,[7],inactive
same,outcome,[1],inactive
same,outcome,[2],inactive
same,outcome,[3],inactive
CC[C@@H]1C(=O)N(C)c2cnc(Nc3ccc(C(=O)NC4CCN(C)CC4)cc3OC)nc2N1C1CCCC1,Potency,[5],0.0066 µM (active)
CN[C@@H](C)C(=O)N[C@H]1CCCC[C@H]2CC[C@@H](C(=O)N[C@@H](c3ccccc3)c3cn(CCCCc4ccc(CCCCn5cc([C@@H](NC(=O)[C@@H]6CC[C@@H]7CCCC[C@H](NC(=O)[C@H](C)NC)C(=O)N76)c6ccccc6)nn5)cc4)nn3)N2C1=O,Potency,[5],inactive
CN1[C@@H]2CC[C@H]1CC(OC(=O)C(O)c1ccccc1)C2 (stereo partly drawn),outcome,[3],inactive
C[C@@H](N)C(=O)O,outcome,[1],inactive
same,outcome,[2],inactive
same,outcome,[3],inactive
COCCOCCO,max response,[6],-8% and -15.7%
same,Potency,[7],inactive
same,outcome,[1],inactive
same,outcome,[2],inactive
same,outcome,[3],inactive
Cc1cccc(Nc2nc(N[C@@H]3CCCC[C@H]3N)ncc2C(N)=O)c1,Potency,[5],18.7 µM (active)
O=C(O)C(Cl)Cl,max response,[6],-7.67% and 1.66%
same,Potency,[7],inactive
same,outcome,[1],inactive
same,outcome,[2],inactive
same,outcome,[3],inactive
CN1CCN(CCOc2cc(OC3CCOCC3)c3c(Nc4c(Cl)ccc5c4OCO5)ncnc3c2)CC1,Potency,[5],20.9 µM (active)
CC(=O)Nc1ccc(O)cc1,outcome,[2],inactive
same,outcome,[3],inactive
CCOc1cc(C(=O)Nc2ccc(Cl)c(-c3nc4ccccc4[nH]3)c2)cc(OCC)c1OCC,Potency,[5],14.8 µM (active)
CC(C)OC(=O)C1=CN(C(=O)c2ccc(F)c(F)c2)CC(C)(C)c2c1[nH]c1ccccc21,Potency,[5],2.96 µM (active)
CCOc1cc(NC(C)=O)ccc1C(=O)OC,outcome,[2],inactive
COc1cc2nccc(Oc3ccc(NC(=O)Nc4cc(C)on4)c(Cl)c3)c2cc1OC,Potency,[5],18.7 µM (active)
CC(O)CN1CCN(CC(=O)[O-])CCN(CC(=O)[O-])CCN(CC(=O)[O-])CC1.[Gd+3] (stereo not drawn),outcome,[2],inactive
same,outcome,[3],inactive
C1CCC(NC2CCCCC2)CC1,max response,[6],4.88% and 5.5% and 0.405%
same,Potency,[7],inactive
same,outcome,[1],inactive
same,outcome,[2],inactive
same,outcome,[3],inactive
